Results as given in PubChem BioAssay (NCATS).
Inconclusive results are not listed. Where a call stands in place of a potency, no number is given. Active and inactive are the calls of the source. Calls come from the whole dose curve; as a rule, active = well fitted cell-killing curve with a large enough effect; inconclusive = small, poorly fitted or top-dose-only effect, or effect the other way; inactive = flat fitted curve, though single readings scatter.
Potency is the fitted concentration of half-maximal effect.

What follows are molecules tested on HeLa (assay: Primary qHTS to identify gynecologic anti-cancer compounds using libraries of approved drugs and bioactive compounds (AID 1345084; note: nearly all actives have a fitted effect of over 55% in size)). Settings: Gynecologic cancer cell panel viability, ATPlite luminescence, 48 h; series mostly up to 57.5 µM.
Summary of the method: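 Cell viability after 48 h drug treatment, ATPlite luminescence readout; five doses.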
For `CCN1CCc2nc(N)oc2CC1`, the Potency was “inactive”.
For `CCn1cc(C(=O)O)c(=O)c2cc3c(cc21)OCO3`, the Potency was “inactive”.
With `CCc1c(C)[nH]c2c1C(=O)C(CN1CCOCC1)CC2` (stereo not given) the Potency was “inactive”.
In the case of `COC(=O)[C@@H](N)Cc1ccc(O)c(O)c1`, the Potency was “inactive”.
With `CCOC(=O)c1cnc2c(cnn2CC)c1NN=C(C)C` the Potency was “inactive”.
For `Cc1scc2c1N(C(=O)CN1CCN(C)CC1)c1ccccc1NC2=O`, the Potency was “inactive”.
With `CC(C)(C)NCC(O)c1cc(O)cc(O)c1` (stereo not given) the Potency was “inactive”.
In the case of `CC1=C(C)C(=O)C(CCCCC#CCCCC#CCO)=C(C)C1=O`, the Potency was “inactive”.
In the case of `C[N+](C)(C)CCOC(N)=O`, the Potency was “inactive”.
In the case of `NC(=O)c1cn(Cc2c(F)cccc2F)nn1`, the Potency was “inactive”.
For `CC(=O)OC(C)C[N+](C)(C)C` (stereo not given), the Potency was “inactive”.
`NC(Cc1ccc(Cl)cc1)C(=O)O` (stereo not given) was tested, and the activity change, negative = cytotoxicity was 14.4% [at 0.462 µM] (inactive).
In the case of `FC(F)(F)c1ccccc1-n1ccnc1`, the Potency was “inactive”.
With `CCCCNc1ccc(C(=O)OCCN(C)C)cc1` the Potency was “inactive”.
For `O=C(O)CCCCCCCC(=O)O`, the Potency was “inactive”.
For `CCN(CC)CCNC(=O)c1cc(S(C)(=O)=O)ccc1OC`, the Potency was “inactive”.
In the case of `O=C(O)CN(CCOCCOCCN(CC(=O)O)CC(=O)O)CC(=O)O`, the activity change, negative = cytotoxicity was 11.5% [at 0.462 µM] (inactive).
`CC(=O)[C@]1(O)Cc2c(O)c3c(c(O)c2[C@@H](O[C@H]2C[C@H](N)[C@H](O)[C@H](C)O2)C1)C(=O)c1ccccc1C3=O` was tested, and the Potency was 7.08 µM (active).
`CCN1CCC[C@H]1CNC(=O)c1c(O)c(Cl)cc(Cl)c1OC` was tested, and the Potency was “inactive”.
For `CCCN(CCC)C(=O)C(CCC(=O)O)NC(=O)c1ccccc1` (stereo not given), the Potency was “inactive”.
For `CN1C[C@H](C(=O)N[C@]2(C)O[C@@]3(O)[C@@H]4CCCN4C(=O)[C@H](Cc4ccccc4)N3C2=O)C[C@@H]2c3cccc4[nH]cc(c34)C[C@H]21`, the Potency was “inactive”.
With `C[n+]1cc2c3c(ccc2c2ccc4cc5c(cc4c21)OCO5)OCO3` the Potency was 8.91 µM (active).
For `NC(N)=NC(=O)Cc1c(Cl)cccc1Cl`, the Potency was “inactive”.
In the case of `O=C(O)CN(CCN(CC(=O)O)CC(=O)O)CCN(CC(=O)O)CC(=O)O`, the Potency was “inactive”.
For `CN=C(NC#N)NCCSCc1nc[nH]c1C`, the Potency was “inactive”.
For `NC/C=C/C(=O)O`, the Potency was “inactive”.
`Cc1ccc(/C(=C\CN2CCCC2)c2ccccn2)cc1` was tested, and the Potency was “inactive”.
With `CCCN(CCC)CCc1cccc2c1CC(=O)N2` the Potency was “inactive”.
`NC(=O)c1ncn([C@@H]2O[C@H](CO)[C@@H](O)[C@H]2O)c1O` was tested, and the Potency was “inactive”.
In the case of `CC(C)[N+](C)(CCOC(=O)C1c2ccccc2Oc2ccccc21)C(C)C`, the Potency was “inactive”.
With `O=C(O)CP(=O)(O)O` the Potency was “inactive”.
For `CCN(CC)CC(=O)Nc1c(C)cccc1C`, the Potency was “inactive”.
`NCCCNCCSP(=O)(O)O` was tested, and the activity change, negative = cytotoxicity was 7.86% [at 11.6 µM] (inactive).
`Brc1c(NC2=NCCN2)ccc2nccnc12` was tested, and the Potency was “inactive”.
With `c1ccc2c(c1)CCCC2C1=NCCN1` (stereo not given) the Potency was “inactive”.
